Shn3 3UTR inh – reduces Shn3 3'UTR luciferase signal in osteoblasts. 360,000 compounds, 0.52% hits. Clone20 osteoblast Shn3 3'UTR firefly luciferase, 24 h. inhibition, % at 12.5 µM;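 active = mean inhibition of at least 75% with every replicate also reaching 75%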;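 note: 0% = median of neutral control wells and 100% = pilot-screen positive control compound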
MITF TRPM1 inh – MITF TRPM1 promoter inhibition in SK-MEL-5 cells; SK-MEL-5 TRPM1 promoter luciferase, 24 h; inhibition, % at 12.5 µM; 330,000 compounds, 0.83% hits;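 active = mean inhibition across replicates of 60% or more, whatever share of single replicates reaches that level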
ABHD5 PLIN5 PPI – ABHD5-PLIN5 protein interaction inhibition; Split G. princeps luciferase complementation, luminescence, 4 h; inhibition, % at 4 µM; Q00G26+Q8WTS1; 360,000 compounds, 0.78% hits;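 active = inhibition above the mean inhibition across every tested compound plus 3 SD, cut at about 22% in these data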;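 note: 0% = DMSO only wells and the 100% control is not disclosed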
Target sequence (Q00G26 whole entry, looked up): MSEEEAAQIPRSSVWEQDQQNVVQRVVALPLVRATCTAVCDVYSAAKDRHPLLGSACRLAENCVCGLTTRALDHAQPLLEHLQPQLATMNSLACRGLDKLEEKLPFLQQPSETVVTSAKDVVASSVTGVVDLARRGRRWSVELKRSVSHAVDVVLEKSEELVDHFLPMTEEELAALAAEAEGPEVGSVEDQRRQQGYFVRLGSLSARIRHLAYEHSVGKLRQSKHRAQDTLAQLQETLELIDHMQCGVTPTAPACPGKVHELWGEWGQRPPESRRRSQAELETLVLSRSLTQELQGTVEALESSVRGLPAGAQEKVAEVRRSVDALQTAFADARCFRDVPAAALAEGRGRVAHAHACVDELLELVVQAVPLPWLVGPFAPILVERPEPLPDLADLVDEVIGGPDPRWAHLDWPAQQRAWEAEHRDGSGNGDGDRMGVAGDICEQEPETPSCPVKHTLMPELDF
Target sequence (Q8WTS1 whole entry, looked up): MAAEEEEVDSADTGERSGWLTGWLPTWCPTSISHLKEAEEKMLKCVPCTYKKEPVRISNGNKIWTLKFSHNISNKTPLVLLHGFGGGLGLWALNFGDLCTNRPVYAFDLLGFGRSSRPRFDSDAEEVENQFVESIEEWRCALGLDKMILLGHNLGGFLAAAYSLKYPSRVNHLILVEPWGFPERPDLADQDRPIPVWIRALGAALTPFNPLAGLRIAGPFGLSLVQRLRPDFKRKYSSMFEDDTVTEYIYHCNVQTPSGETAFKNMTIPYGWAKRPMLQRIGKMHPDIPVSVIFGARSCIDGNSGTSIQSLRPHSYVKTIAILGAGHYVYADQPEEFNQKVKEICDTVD
Peg3 prom inh – inhibitors of Peg3 promoter; 360,000 compounds, 1.7% hits; HeLa PEG-Prom luciferase reporter, luminescence, overnight; AID 588405; inhibition, % at 20 µM;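 active = inhibition of at least 50% at 20 µM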
EWS-Fli block – blocks EWS/Fli oncoprotein-driven transcription; inhibition, % at 12.6 µM; 350,000 compounds, 0.67% hits; AID 651661; A673 NR0B1-luciferase reporter, viability-normalised;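 active = mean inhibition of at least 50% after viability correction, with every replicate also passing that limit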;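 note: firefly luciferase signal divided by Alamar Blue viability fluorescence both relative to DMSO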
PAX8 reporter – inhibitors of PAX8 transcriptional activity in RMG-I cells; AID 652154; RMG-I TPO-luciferase reporter, SteadyGlo, 24 h; 360,000 compounds, 1.2% hits; inhibition, % at 12.6 µM;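 active = mean replicate inhibition at least 60% with every replicate also reaching 60%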;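 note: luciferase light reporting Pax8 driven TPO promoter activity; plate controls were median of neutral control wells for no effect and mitoxantrone controls for full effect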
The depositor's hits bear a star; ? = inconclusive; nt = no result given; ! = a repeat was not active. Shown are actives, neighbours in structure and some others; about 3% of the full set was active somewhere.

SMILES | Shn3 3UTR inh | MITF TRPM1 inh | ABHD5 PLIN5 PPI | Peg3 prom inh | EWS-Fli block | PAX8 reporter
CC(C)C[C@]1(c2ccccc2)ON(c2ccccc2C(F)(F)F)C1=O | -2 | 1 | 7 | 33 | 2 | 9
O=S(=O)(Nc1nc2ccccc2nc1NCc1ccco1)c1ccc(Cl)cc1 | -21 | 6 | 10 | 25 | nt | nt
CC(=O)OCCCNc1cc(SCc2ccco2)c2nonc2c1[N+](=O)[O-] | 2 | 6 | 3 | 46 | nt | 13
O=C(O)C[C@H]1C=C[C@@H](NC(=O)Nc2ccccc2)[C@H](CO)O1 | nt | nt | nt | nt | 0 | 8
CC[C@@H](C(=O)[C@@H](C)[C@@H](O)[C@H](C)CCc1ccc(C)c(O)c1C(=O)O)[C@H]1O[C@](CC)([C@H]2CC[C@](O)(CC)[C@H](C)O2)C[C@@H]1C | 92* | 40 | -2 | 94* | 26 | 104*
O=C(Nc1ccc(N2CCN(Cc3ccccc3F)CC2)cc1)c1ccc([N+](=O)[O-])o1 | 64 | 98* | 1 | 100* | 52* | nt
O=C(/C=C/c1ccco1)Nc1nc(-c2ccccc2)cs1 | -29 | -51 | -3 | -242 | -111 | 98*
CCC(C)Sc1cc(-c2nc3ccccn3c2NC2CCCCC2)ccc1OC (stereo not given) | 2 | -6 | -3 | 95* | 30 | 34
Cc1sc2ncnc(N3CCN(CCOc4ccc(Cl)cc4)CC3)c2c1C | 85* | 30 | -3 | 12 | 6 | nt
O=C(Nc1ccc2c(c1)[C@@H]1C[C@H](CC(=O)N3CCOCC3)O[C@@H](CO)[C@@H]1O2)c1cccnc1 | nt | nt | nt | nt | 6 | 3
C[C@H]1CN([C@@H](C)CO)C(=O)c2cc(NS(=O)(=O)c3cccs3)ccc2O[C@@H]1CN(C)S(=O)(=O)c1ccccc1 | nt | nt | nt | nt | -5 | -11
CC(C)(C)c1nn(-c2ccccc2)c2[nH]c(=O)c(CNCc3ccco3)cc12 | -1 | 67* | 2 | -10 | nt | nt
Cc1cc(O)c(CN(C)C)c2c1C(=O)/C(=C/c1ccco1)O2 | 6 | -8 | 12 | 11 | -7 | 14
Cn1c(C=O)c(C#CC(C)(C)O)c2ccccc21 | -13 | 18 | -11 | 15 | 2 | 74*
C[C@@H]1CN([C@@H](C)CO)S(=O)(=O)c2ccc(-c3ccccc3)cc2O[C@H]1CN(C)Cc1cccnc1 | nt | nt | nt | nt | 67* | ?
NC(c1csc(Nc2ccc(C(F)(F)F)cn2)n1)C1CCCCC1 (stereo not given) | 51 | nt | 0 | 99* | 18 | -15
C[C@H](CO)N1C[C@H](C)[C@H](CN(C)Cc2ccc(-c3ccccc3)cc2)Oc2cc(C#CC(C)(C)O)ccc2S1(=O)=O | nt | nt | nt | nt | 12 | nt
CC1=CC(C)(C)N2C(=O)C(=Nc3ccc(O)cc3)c3cccc1c32 | 3 | 78* | 9 | 10 | 30 | 9
CCCN1[C@H](C(=O)N[C@@H](C)c2ccccc2)[C@@H](CO)[C@@H]2Cn3c(ccc(-c4ccccc4)c3=O)[C@@H]21 | nt | nt | nt | nt | 2 | nt
C=CCOc1ccc(-c2nc3c(c(=O)[nH]c(=O)n3CCCC)n2C)cc1Br | 2 | -21 | 0 | 10 | 9 | 15
Cn1cc(/C=C/c2cc[n+](C)cc2)c2cc(Cl)ccc21 | -7 | 55 | 14 | 51* | 28 | 15
COc1ccc(CN(C)C[C@H]2OCCCC[C@@H](C)Oc3ccc(NC(=O)Nc4ccc(C(F)(F)F)cc4)cc3C(=O)N([C@@H](C)CO)C[C@@H]2C)cc1 | nt | nt | nt | nt | 66* | 30
Cc1ccc2c(c1)c(/C=C/c1cc[n+](C)cc1)c(C)n2C | 0 | ? | -2 | 47 | 57* | ?
C[C@H]1CN([C@@H](C)CO)C(=O)Cc2cc(NS(=O)(=O)c3cccs3)ccc2O[C@@H]1CN(C)Cc1ccc(C(F)(F)F)cc1 | nt | nt | nt | nt | -13 | 17
COc1ccc(CN(C)C[C@@H]2OCCCC[C@H](C)Oc3ccc(NC(=O)Nc4ccc(C(F)(F)F)cc4)cc3C(=O)N([C@H](C)CO)C[C@@H]2C)cc1 | nt | nt | nt | nt | 71* | 108*
C[C@@H]1CCCCO[C@@H](CN(C)Cc2ccc(C(F)(F)F)cc2)[C@H](C)CN([C@H](C)CO)C(=O)c2cc(NC(=O)Nc3ccccc3)ccc2O1 | nt | nt | nt | nt | 10 | 78*
